From PubChem BioAssay AID624330 (Southern Research Specialized Biocontainment Screening …, 2012)
Hit rate of the full screen: of about 340,000 compounds, about 2,100 (0.62%) were called active.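 Rule for the calls: active = first-screen hits whose inhibition reached a set limit at any dose in the follow-up dose series; inconclusive = inhibition above the set first-screen limit but never retested; inactive = the rest.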 Not all results are given here. Potency and affinity values are given separately.

These compounds were tested against Rac GTPase-activating protein 1 (Homo sapiens) (UniProt Q9H0H5) (assay: MgcRacGAP GTPase-activating activity inhibitors, confirmation, biochemical, ADP Hunter fluorescence, primary and confirmatory (AID 624330;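 note: fluorescence reports GDP produced by GAP-driven GTP hydrolysis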)). Details: MgcRacGAP-stimulated Rac1 GTP hydrolysis, at 30 µM, active compounds read high, GST-tagged Rac1 F28L mutant substrate.
Chain of Rac GTPase-activating protein 1 (Homo sapiens) (Q9H0H5 whole entry, looked up): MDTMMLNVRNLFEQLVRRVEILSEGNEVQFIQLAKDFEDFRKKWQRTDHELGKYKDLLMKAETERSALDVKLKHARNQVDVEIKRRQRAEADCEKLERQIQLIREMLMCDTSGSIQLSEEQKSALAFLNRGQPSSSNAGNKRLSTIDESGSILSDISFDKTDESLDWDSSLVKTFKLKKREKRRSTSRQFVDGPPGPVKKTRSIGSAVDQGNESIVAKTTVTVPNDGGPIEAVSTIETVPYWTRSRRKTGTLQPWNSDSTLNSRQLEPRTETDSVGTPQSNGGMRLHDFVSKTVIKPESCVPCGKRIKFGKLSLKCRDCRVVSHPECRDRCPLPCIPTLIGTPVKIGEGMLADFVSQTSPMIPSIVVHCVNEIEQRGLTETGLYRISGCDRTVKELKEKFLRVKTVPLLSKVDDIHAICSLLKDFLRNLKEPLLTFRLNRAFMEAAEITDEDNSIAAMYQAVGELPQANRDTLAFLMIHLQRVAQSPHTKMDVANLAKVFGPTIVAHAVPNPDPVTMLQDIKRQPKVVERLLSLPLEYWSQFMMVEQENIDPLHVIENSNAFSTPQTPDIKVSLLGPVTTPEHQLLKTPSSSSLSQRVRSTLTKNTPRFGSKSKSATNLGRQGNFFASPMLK
With `CCn1nc(C)c(NC(=O)CSc2nnc(-c3ccco3)n2C)c1C` the inhibition was 5.76% (inactive). `Cc1nn(CCCC(=O)Nc2cnn(Cc3ccc(F)cc3)c2)c(C)c1[N+](=O)[O-]` was tested, and the inhibition was -3.65% (inactive). With `O=C(c1cccc(N2CCNC2=O)c1)N1CCCC(Nc2cccc(F)c2)C1` (configuration not stated) the inhibition was -0.6% (inactive). For `COc1cc(OC)cc(C(=O)N2CCCC(Nc3ccc(F)cc3)C2)c1` (configuration not stated), the inhibition was 3.07% (inactive). For `Cc1ccc(NC2CCCN(C(=O)c3ccc(C)c(N4CCNC4=O)c3)C2)cc1C` (configuration not stated), the inhibition was 15.1% (inactive). With `CC(C)c1ccc(NC2CCCN(C(=O)c3cccc(N4CCNC4=O)c3)C2)cc1` (configuration not stated) the inhibition was 9.26% (inactive). `Cc1ccc(C(=O)N2CCCC(Nc3cccc(F)c3)C2)cc1N1CCNC1=O` (configuration not stated) was tested, and the inhibition was 7.34% (inactive). `COc1cccc(C(=O)N2CCCC(Nc3ccc(C)c(C)c3)C2)c1` (configuration not stated) was tested, and the inhibition was 16.7% (inactive). For `CC(C)CNc1nc(N)c([N+](=O)[O-])c(NC2CCCCC2)n1`, the inhibition was 9.84% (inactive). For `CCc1nn2c(=O)cc(CSCC(=O)Nc3ccccc3Cl)nc2s1`, the inhibition was 10.2% (inactive). In the case of `Cc1ccc(CN2CCN(Cc3ccc(OC(C)C)cc3)CC2CCO)o1` (configuration not stated), the inhibition is reported as 8.44% (inactive). For `Cc1cccnc1NC(=O)CCCNC(=O)c1ccc(Cl)cc1`, the inhibition was 5.51% (inactive). `Oc1cccc(CCc2ccccn2)c1` was tested, and the inhibition was -0.46% (inactive). `Nc1ccc(CCc2ccccn2)cc1` was tested, and the inhibition was -1.15% (inactive). In the case of `COc1ccc(OCC(=O)OCC(=O)NCc2ccco2)cc1`, the inhibition is reported as 5.26% (inactive). For `COCCNC(=O)COc1cccc(Oc2ccccc2)c1`, the inhibition was 12.7% (inactive). With `O=C(COC(=O)COc1ccccc1)NCc1ccco1` the inhibition was 5.42% (inactive). `O=C(COc1ccc(Cl)cc1)OCC(=O)N1CCCC1` was tested, and the inhibition was 8.63% (inactive). For `O=C(COc1ccc(Cl)cc1)OCC(=O)N1CCCCCC1`, the inhibition was 11.4% (inactive). In the case of `COCCNC(=O)COc1ccc(Oc2ccccc2)cc1`, the inhibition is reported as 8.68% (inactive). For `Cc1ccc(CNC(=O)C2CCC(CNS(=O)(=O)c3cccs3)CC2)cc1` (configuration not stated), the inhibition was 5.1% (inactive). `Cc1cccc(NC(=O)CNC(=O)c2ccc(-n3cncn3)c([N+](=O)[O-])c2)c1C` was tested, and the inhibition was 0.04% (inactive). For `Cc1cc(OC(C)C(=O)NCc2cccnc2)c2c(C)cc(=O)oc2c1` (configuration not stated), the inhibition was 3.28% (inactive). `CC(NS(=O)(=O)c1ccc2c(c1)C(C)(C)C(=O)N2C)c1ccccc1` (configuration not stated) was tested, and the inhibition was 3.16% (inactive). `N/C(=N\c1nc2c(c(=O)[nH]1)CCC2)Nc1ccccc1C(F)(F)F` was tested, and the inhibition was -0.36% (inactive). With `Cn1c(=O)[nH]c(=O)c2c1nc(Br)n2Cc1ccc(Cl)cc1` the inhibition was 8.01% (inactive). With `CSc1nc2c(c(=O)[nH]c(=O)n2C)n1Cc1ccc(Cl)cc1` the inhibition was 11.4% (inactive).
